Eight compounds from PubChem BioAssay (NCI) can be followed below.

What all share (experiment): NCI-60 one-dose screen, 48 h (100 = growth as untreated, 0 = no growth, -100 = all killed)
Holding throughout (conditions): 10 µM unless noted

Experiment [1] has as its system SK-MEL-2 melanoma.
For experiment [2], the system named is EKVX NSCLC.
The test system of experiment [3] is SN12C renal.
Experiment [4] relates to UO-31 renal.
For experiment [5], the system named is TK-10 renal.
The test system of experiment [6] is CAKI-1 renal.
The test system of experiment [7] is A498 renal.
Experiment [8] relates to CCRF-CEM leukemia.
The test system of experiment [9] is MOLT-4 leukemia.
For experiment [10], the system named is RPMI-8226 leukemia.
The subject of experiment [11] is OVCAR-8 ovarian.
Experiment [12] concerns OVCAR-5 ovarian.
In experiment [13] the test system is OVCAR-4 ovarian.
Experiment [14] concerns SK-OV-3 ovarian.
Experiment [15] has as its system IGROV1 ovarian.
Experiment [16] concerns OVCAR-3 ovarian.
Experiment [17] relates to HS 578T breast.
Experiment [18] deals with NCI/ADR-RES ovarian.
Experiment [19] has as its system SR leukemia.
The subject of experiment [20] is ACHN renal.

The panel holds about 83,000 compounds, 20% with a hit somewhere; the sample as a whole holds those more often.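 Single-dose data. Exposure time 48 hours. Values below 10 considered active.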 A number with no mark means an inactive call. Calls of active or inactive are those of the source.

In the case of `N#CCCN=Nc1c(O)[nH]c2ccc([N+](=O)[O-])cc12`, the growth in [1] is 95.6%; in experiment [2] it was 91.3%; in [3], 98.7%; in [4], 76.9%; in [5], 108%; in experiment [6] it was 86.1%. The growth in experiment [7] is 94.3%; in experiment [8], 103%; in experiment [9], 100%; in experiment [10] it was 105%; in [11] it was 102%; in [12], 97%. In addition, the growth in [13] is 105%; in [14], 86%; in [15], 99.6%; in experiment [16] it was 103%; in experiment [17], 103%; in experiment [18], 104%.
With `O=S(=O)(Nc1ccc(Br)c(Cl)c1)c1ccc(-c2cnc(C3CC3)o2)cc1`, the growth is 34.4% in experiment [1]; 33.9% in experiment [2]; 41.1% in [3]; 47.5% in [4]; 51.5% in [5]; 30.9% in experiment [6]. For the same compound, the growth is -18.2% (active) in experiment [7]; 19.3% in experiment [8]; 27.6% in experiment [9]; 20.5% in experiment [10]; 20.4% in experiment [11]; 29.4% in experiment [12]. Further, the growth in [13] was 46.3%; in experiment [14], 36.3%; in [15] it was 26.8%; in experiment [16] it was -19.6% (active); in [17], 10% (active); in experiment [18] it was -15.2% (active).
Take `O=S(=O)(Nc1ccc(Cl)c(F)c1)c1ccc(-c2cnc(C3CC3)o2)cc1`: the growth in experiment [1] was 31.9%; in experiment [2] it was 34.4%; in [3], 47.6%; in [4], 48.6%; in experiment [5], 45.5%; in experiment [6], 32.1%. Moreover, the growth in experiment [7] is -16.1% (active); in [8], 19.9%; in experiment [9] it was 28.6%; in experiment [10], 21.2%; in [11] it was 24.5%; in [12], 35.8%. Moreover, the growth in experiment [13] is 49.1%; in experiment [14], 36.3%; in experiment [15] it was 27.4%; in experiment [16], -6.7% (active); in experiment [17] it was 16.1%; in experiment [18], -20.8% (active).
Take `C=C(C)[C@@H]1CC[C@]2(C(=O)OC)CC[C@]3(C)[C@H](CC[C@@H]4[C@@]5(C)C/C(=C/c6cccc(I)c6)C(=O)C(C)(C)[C@@H]5CC[C@]43C)[C@@H]12`: the growth in [1] was 103%; in experiment [2] it was 94.6%; in [3] it was 101%; in experiment [4] it was 85.2%; in experiment [5], 101%; in experiment [6], 82%. For the same compound, the growth was 116% in experiment [7]; 97.9% in [8]; 95.8% in experiment [9]; 95.7% in experiment [10]; 101% in experiment [11]; 98.7% in experiment [12]. In addition, the growth is 107% in experiment [13]; 93.9% in experiment [14]; 103% in experiment [15]; 119% in experiment [16]; 88% in experiment [17]; 94.1% in experiment [18].
Consider `Cc1cc(N[C@@H]2CCC[C@H](Nc3ccnc4cc(Cl)ccc34)C2)nc(N2CCCCCC2)n1`, for which the growth in experiment [1] was -75.7% (active); in experiment [2] it was 7.62% (active); in experiment [3], -74.8% (active); in experiment [4], -95.6% (active); in [5], -67.7% (active); in experiment [7] it was -87.6% (active). Also, the growth in [8] was -23.1% (active); in experiment [9], -18.5% (active); in [19], -57.4% (active); in experiment [10] it was -52.2% (active); in experiment [11], -43% (active); in experiment [12], -15.8% (active). The growth was -5.16% (active) in experiment [13]; -51.9% (active) in [14]; -45.5% (active) in experiment [15]; -58.8% (active) in [16]; -46.8% (active) in experiment [17]; -39.8% (active) in experiment [18].
Consider `O=C(N=Nc1c(O)[nH]c2ccccc12)c1cc(-c2ccccc2)on1`, for which the growth is 108% in [1]; 92% in [2]; 96% in experiment [3]; 85.4% in [4]; 123% in experiment [5]; 86.7% in experiment [6]. Further, the growth in [8] was 107%; in [9] it was 104%; in experiment [10], 112%; in [11] it was 102%; in experiment [12] it was 99.8%; in experiment [13], 104%. In addition, the growth in experiment [14] was 116%; in experiment [15], 104%; in experiment [16], 111%; in experiment [17], 96.7%; in experiment [18] it was 105%.
As for `COc1ccc2c(c1)C(=O)/C(=C/c1cccnc1)CC2`, the growth is 97.7% in experiment [1]; 96.5% in [2]; 92.3% in experiment [4]; 97.7% in experiment [5]; 88.5% in experiment [20]; 90.8% in experiment [6]. The growth is 100% in [7]; 68% in experiment [8]; 82.4% in experiment [9]; 30.7% in experiment [19]; 1.31% (active) in experiment [10]; 96.8% in experiment [11]. The growth in [12] is 93%; in experiment [13], 93.4%; in experiment [14], 101%; in [15], 101%; in experiment [16], 98.6%; in [17] it was 115%. The growth in experiment [18] was 94.8%.
Turning to `COc1ccc2c(c1)CC/C(=C\c1cncc(Br)c1)C2=O`, the growth was 95.1% in experiment [1]; 99.2% in [2]; 96.5% in [4]; 85% in experiment [5]; 84.9% in experiment [20]; 86.6% in [6]. Moreover, the growth was 96.5% in experiment [7]; 13.5% in experiment [8]; 83.5% in experiment [9]; 33.5% in experiment [19]; 8.06% (active) in experiment [10]; 90% in [11]. In addition, the growth in experiment [12] is 86.8%; in experiment [13], 86.5%; in experiment [14], 99.7%; in experiment [15], 94.8%; in experiment [16], 95.9%; in [17] it was 116%. Further, the growth in [18] was 83.1%.
